Assay results as given in PubChem BioAssay (NCI).
Where “and” joins values, the source holds several entries; their conditions need not be identical. Equal values may be shown once. The panel holds about 83,000 compounds, 20% with a hit somewhere; the sample as a whole holds those more often.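 Plates (96-well) were seeded with cells, treated with compound at one concentration, and incubated for 48 hours before percent growth was determined.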 Calls of active or inactive are those of the source. Rule for the calls: active = growth percent below 10; inactive = the rest.

Key:
Assay in all cases: NCI-60 one-dose screen, 48 h (100 = growth as untreated, 0 = no growth, -100 = all killed)
Conditions in all cases: 10 µM unless noted
[1] = system: SR leukemia
[2] = system: RPMI-8226 leukemia
[3] = system: OVCAR-8 ovarian
[4] = system: OVCAR-5 ovarian
[5] = system: OVCAR-4 ovarian
[6] = system: SK-OV-3 ovarian
[7] = system: IGROV1 ovarian
[8] = system: OVCAR-3 ovarian
[9] = system: HS 578T breast
[10] = system: NCI/ADR-RES ovarian
[11] = system: T-47D breast
[12] = system: BT-549 breast
[13] = system: MDA-MB-435 melanoma
[14] = system: SW-620 colon
[15] = system: MCF7 breast
[16] = system: HCT-116 colon
[17] = system: HCC-2998 colon
[18] = system: KM12 colon

Measured: growth

CC(=O)c1nn(-c2ccccc2)/c(=N/N=Cc2cn(-c3ccccc3)nc2-c2cc3ccccc3oc2=O)s1
inactive: [1] 88.1% | [2] 102% | [3] 103% | [4] 106% | [5] 104% | [6] 106% | [7] 107% | [8] 116% | [9] 115% | [10] 107% | [11] 89.1% | [12] 105% | [13] 103% | [14] 104% | [15] 91.5% | [16] 97.6% | [17] 108% | [18] 106%

N=C(N)c1ccc(-c2ccc(-c3ccc(Cl)c(Cl)c3)s2)cc1
inactive: [4] 15.2% | [6] 94.6% | [9] 94% | [10] 83.5% | [11] 62.1% | [12] 109% | [13] 14.4%
active: [1] 5.08% | [2] -15.6% | [3] -17% | [5] -16.2% | [7] -49.5% | [8] -87.9% | [14] -65.1% | [15] -62.4% | [16] -46.6% | [17] -53.7% | [18] -91.4%

COc1c(F)cc(-n2c(C(=O)N3CC(F)C3)cc3cccnc32)cc1F
inactive: [1] 97.1% | [2] 95.1% | [3] 102% | [4] 100% | [5] 97.1% | [6] 111% | [7] 94.4% | [8] 101% | [9] 105% | [10] 90.7% | [11] 89.5% | [12] 97.2% | [13] 116% | [14] 104% | [15] 105% | [16] 95.9% | [17] 99.7% | [18] 98.8%

CCCCC1=C(Br)C(=O)c2nc(C)ccc2C1=O
inactive: [1] 21.8% | [2] 58.5% | [3] 88.3% | [4] 102% | [5] 75.5% | [6] 95% | [7] 83.9% | [8] 48.5% | [9] 90.9% | [10] 100% | [11] 65.7% | [12] 90% | [13] 102% | [14] 60.2% | [15] 82.1% | [16] 42.7% | [17] 108% | [18] 98.7%

S=c1nc(CS)[nH]c2ccccc12
inactive: [1] 101% | [2] 102% | [3] 90.9% | [4] 102% | [5] 94.3% | [6] 100% | [7] 85.7% | [8] 106% | [9] 94.1% | [10] 101% | [11] 109% | [12] 101% | [13] 101% | [14] 98.5% | [15] 79.6% | [16] 100% | [17] 110% | [18] 100%

Cc1ccc(/C=C2\COc3ccc(O)c(O)c3C2=O)cc1
inactive: [1] 18% | [5] 15.7% | [6] 50% | [9] 20.5% | [15] 15.1%
active: [2] -12.6% | [3] 4.95% | [4] -22.1% | [7] -37.4% | [8] -21.3% | [10] 3.13% | [11] -7.19% | [12] -13.1% | [13] -24.4% | [14] -32.4% | [16] -22.9% | [17] 9.54% | [18] -19.9%

Cc1ccc(C(=O)c2ccc(CC(=O)N=Nc3c(O)[nH]c4ccc(OC(F)(F)F)cc34)n2C)cc1
inactive: [1] 102% | [2] 102% | [3] 94% | [4] 100% | [5] 118% | [6] 96.9% | [7] 85.2% | [8] 117% | [9] 94.5% | [10] 92.4% | [11] 74.5% | [12] 95.3% | [13] 97.9% | [14] 95.7% | [15] 91.5% | [16] 97% | [17] 119% | [18] 94%

COc1ccccc1/C=C1\COc2ccc(O)c(O)c2C1=O
active: [1] 8.02% | [2] -19.3% | [3] 9.04% | [7] 6.74% | [8] -11.8% | [10] 3.53% | [13] 8.84% | [14] 3.71% | [16] 8.37%
inactive: [4] 28.3% | [5] 28.1% | [6] 60.3% | [9] 10.4% | [11] 11.6% | [12] 24.2% | [15] 14.8% | [17] 69.7% | [18] 20.8%

Cc1ccc(S(=O)(=O)OC[C@@]2(C)CC[C@]3(C)CC[C@]4(C)C(=CC[C@@H]5[C@@]6(C)CCCNC(C)(C)[C@@H]6CC[C@]54C)[C@@H]3C2)cc1
inactive: [6] 75.2% | [12] 76.5%
active: [1] -39.3% | [2] -57.8% | [3] -50.2% | [4] -84% | [5] -78.5% | [7] -84.9% | [8] -95.8% | [9] -20% | [10] -65.8% | [11] -82.8% | [13] -89.9% | [14] -81.9% | [15] -61.6% | [16] -80.6% | [17] -92.3% | [18] -91.7%

Cc1nnc(NS(=O)(=O)c2ccc(N=Nc3ccc(N)nc3N)cc2)s1
inactive: [1] 94.2% and 94.5% | [2] 105% | [3] 107% and 116% | [4] 98.7% and 99.3% | [5] 110% and 105% | [6] 111% | [7] 123% and 108% | [8] 124% and 105% | [9] 121% and 105% | [10] 102% and 106% | [11] 114% | [12] 90.4% and 108% | [13] 115% and 105% | [14] 108% and 106% | [15] 105% and 106% | [16] 99.7% and 103% | [17] 105% | [18] 104% and 103%

COCCn1cc(-c2nc(-c3cn(CCOC)c4ncccc34)cs2)c2ccccc21
inactive: [1] 102% | [2] 45.2% | [3] 97.7% | [4] 46% | [5] 23.1% | [6] 63.3% | [7] 36.7% | [8] 17.2% | [9] 86.7% | [10] 95.2% | [12] 77.7% | [13] 108% | [14] 115% | [15] 10.5% | [16] 79.9% | [17] 42.2% | [18] 21.1%
active: [11] -3.64%

N#Cc1ccccc1-c1ccc(Cn2c(-c3cscn3)nc3c(Cl)cccc32)cc1
inactive: [1] 55.2% | [2] 48.3% | [3] 78.2% | [4] 86.8% | [5] 62% | [6] 82.6% | [7] 89.1% | [8] 63.3% | [9] 85.5% | [10] 73.3% | [11] 56.3% | [12] 76.1% | [13] 90.1% | [14] 87.6% | [15] 64.2% | [16] 51.2% | [17] 93% | [18] 77.1%

Cc1c(C(=O)OCCCCOC(=O)c2c(C)n(C)c3scc[n+]23)[n+]2ccsc2n1C
inactive: [1] 117% | [2] 96.1% | [3] 96.2% | [4] 83.5% | [5] 103% | [6] 103% | [7] 110% | [8] 95.3% | [9] 179% | [10] 110% | [11] 97.1% | [12] 110% | [13] 109% | [14] 125% | [15] 100% | [16] 107% | [17] 115% | [18] 118%

CC(=O)N1N=C(c2ccc(Nc3nc(Nc4ccc(F)cc4)nc(Nc4ccc(Cl)cc4)n3)cc2)CC1c1ccc(N(C)C)cc1 (stereo not given)
active: [1] -9.66%
inactive: [2] 55% | [3] 40.2% | [4] 65.9% | [5] 47.8% | [6] 85.1% | [7] 60.8% | [8] 63.5% | [9] 24.6% | [10] 48.3% | [11] 24.3% | [12] 69.5% | [13] 18.7% | [14] 78.5% | [15] 29.9% | [16] 130% and 24.2% | [17] 22% | [18] 55.5%

Cc1cnc(C(=O)NNc2nc3sc4c(c3c(=O)[nH]2)C(C)CCC4)cn1 (stereo not given)
inactive: [1] 21.4% | [2] 29.3% | [3] 15.3% | [4] 34.7% | [5] 22.1% | [6] 16.2% | [7] 14.5% | [8] 31.5% | [9] 46.8% | [10] 11.7% | [11] 30.4% | [12] 39.5% | [13] 31.4% | [14] 35.3% | [15] 13.9% | [16] 22.5% | [17] 11.1% | [18] 17.5%
